In PubChem BioAssay (Tox21) one finds Potency and outcome data, which are given here for eight molecules.

Molecules are shown by their SMILES. Inconclusive results are not listed. The source holds several records for some structures; these can differ, active in one and inactive in another. The source made the active and inactive calls. Unless noted, calls follow the shape of the dose curve; as a rule, active = well fitted curve in the direction sought with a large enough effect in the repeat runs; inconclusive = weak or mixed curves; inactive = no such curve, though single readings can be large; an effect the other way counts as inactive or inconclusive.

Experiment [1] in a line: qHTS assay to identify small molecule HDAC inhibitors (AID 1259364).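 Also: wild-type HCT-116 cells with endogenous class I/II HDAC activity; top concentration of the series differs between compounds; nearly all actives have a fitted effect of over 45% in size.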 Summed up:
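HCT-116 wt cells, 1,500/well, overnight attach. Compounds (DMSO) 2 h, 37 °C. HDAC-Glo I/II, 30 min RT. Luminescence.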

Experiment [2] can be described thus: qHTS assay to identify small molecule HDAC inhibitors - cell viability counter screen (AID 1259365). Also: series mostly up to about 92 µM; nearly all actives have a fitted effect of over 50% in size. Summed up: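 HCT-116 wild-type, overnight attachment; 2hr drug exposure, 37C; CellTiter-Glo luminescent ATP readout after 30min RT.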
Background: qHTS replaces the single test concentration by a dilution series.

Experiment [3] can be described thus: qHTS assay to identify small molecule agonists of the sonic hedgehog signaling (Shh) pathway - cell viability counter screen (AID 1259366). Also: nearly all actives have a fitted effect of over 50% in size. Also: potency is read from the fitted curve at half-maximal effect. Summed up:
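Compounds in DMSO were pin-transferred onto 3T3 Gli1-Luc cells that had settled 4hr; plates then stood 24hr at 37C and 5% CO2. One hour before the end, CellTiter-Fluor was added and fluorescence recorded.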

Experiment [4] in a line: qHTS assay to identify small molecule antagonists of the sonic hedgehog signaling (Shh) pathway - cell viability counter screen (AID 1259367). Also: nearly all actives have a fitted effect of over 55% in size. Summed up:
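Cytotoxicity was assessed in parallel with Shh reporter activity by measuring live-cell protease fluorescence (CellTiter-Fluor) in NIH/3T3 cells stably carrying Gli1-Luc, treated with compound under conditioned medium stimulation for 23 hr plus 1 hr reagent incubation.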

A short description of experiment [5]: qHTS assay to identify small molecule agonists of the sonic hedgehog signaling (Shh) pathway (AID 1259368; calls by dose curve;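 also: NIH/3T3-derived 3T3Gli1-Luc cells carrying a stable Gli1-driven firefly luciferase reporter; series mostly up to about 92 µM; nearly all actives have a fitted effect of over 15% in size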). Summed up:
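Following a 24 hr incubation with DMSO-dissolved compounds at 37 C, 5% CO2, Gli1-Luc NIH/3T3-derived cells received luciferase reagent for 30 min at room temperature prior to luminescence measurement.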

Experiment [6] can be described thus: qHTS assay to identify small molecule antagonists of the sonic hedgehog signaling (Shh) pathway (AID 1259369; calls by dose curve; also: nearly all actives have a fitted effect of over 45% in size; also: potency is read from the fitted curve at half-maximal effect). Summed up:
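Read-out is luminescence from a firefly luciferase gene controlled by the Gli1 response element, in 3T3Gli1-Luc cells pre-incubated 4hr then exposed to compounds and conditioned medium for 24hr.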

Experiment [7] in a line: qHTS assay to identify small molecule agonists of the androgen receptor (AR) signaling pathway in the presence of an antagonist - cell viability counter screen (AID 1259379).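 Also: MDA-kb2 human breast cancer cells carrying an MMTV luciferase reporter; series mostly up to about 92 µM; nearly all actives have a fitted effect of over 25% in size.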 Summed up: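 Each compound was tested at 15 concentrations on MDA-kb2 cells in the presence of 3.0uM nilutamide. Viability was measured by CellTiter-Fluor fluorescence after a 16 hr incubation at 37C in a CO2-free atmosphere.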

A short description of experiment [8]: qHTS assay to identify small molecule agonists of the estrogen receptor beta (ER-beta) signaling pathway - cell viability counter screen (AID 1259380). Also: nearly all actives have a fitted effect of over 30% in size. A digest of the protocol: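 Compounds dissolved in DMSO were pin-transferred onto ER-beta-UAS-bla HEK293T cells that had settled 6 hr, and exposure ran 16 hr at 37C. Following the reporter read, CellTiter-Glo luminescence after 30 min at room temperature indicated cytotoxicity.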

Experiment [9] in a line: qHTS assay to identify small molecule antagonists of the estrogen receptor beta (ER-beta) signaling pathway - cell viability counter screen (AID 1259382). Also: series mostly up to about 92 µM; nearly all actives have a fitted effect of over 55% in size. Summed up:
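CellTiter-Glo ATP luminescence measured after the LiveBLAzer read in the same wells; ER-beta-UAS-bla HEK293T cells, 16 hr compound treatment with 1nM 17-beta-estradiol agonist at 37C, 5% CO2.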

Experiment [10] addresses Estrogen receptor (Homo sapiens) (UniProt P03372). Description: qHTS assay to identify small molecule agonists of the estrogen receptor alpha (ER-alpha) signaling pathway in the presence of an antagonist (AID 1259383; calls by dose curve; also: top concentration of the series differs between compounds; nearly all actives have a fitted effect of over 15% in size). Summed up: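 Luminescent ERE-luciferase reporter, VM7Luc4E2 cells (endogenous ER-alpha); 10.0nM ICI-182,780 final; 15-point compound titration; 22hr at 37C; ONE-Glo, 30min RT.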

Experiment [11] can be described thus: qHTS assay to identify small molecule agonists or antagonists of the thyroid stimulating hormone receptor (TSHR) signaling pathway - wild type cell line counter screen (AID 1259384; calls by dose curve). Summed up:
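Wild-type HEK293 cells were plated 18 h at 37 C/5% CO2, pin-dosed with compound plus Ro20-1724 medium, held 30 min at room temperature, then given cAMP-d2 and anti-cAMP-cryptate; fluorescence was read after 1 h. Fifteen concentrations, triplicate.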

In experiment [12] the target is Thyrotropin receptor (Homo sapiens) (UniProt P16473). Description: qHTS assay to identify small molecule antagonists of the thyroid stimulating hormone receptor (TSHR) signaling pathway (AID 1259385; calls by dose curve; also: nearly all actives have a fitted effect of over 20% in size). Summed up: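 TSHR-HEK293 cells were plated and held 18 h at 37C/5% CO2, then given compound plus Ro20-1724 and stimulated with TSH at 1.5 ng/mL final. After 30 min at room temperature, cAMP was detected with cAMP-d2/anti-cAMP-cryptate (1 h) by fluorescence.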

A short description of experiment [13]: qHTS assay to identify small molecule agonists of the estrogen receptor alpha (ER-alpha) signaling pathway in the presence of an antagonist - cell viability counter screen (AID 1259386).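 Also: series mostly up to about 92 µM; cells exposed to compounds for 22 h at 37 °C before the viability read; nearly all actives have a fitted effect of over 30% in size.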 Summed up:
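Using estrogen-depleted VM7Luc4E2 cells, the 15-concentration compound series was applied together with 10.0nM ICI-182,780 and incubated 22hr at 37C/5% CO2. Cell viability was then scored by CellTiter-Fluor.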

Experiment [14] deals with Progesterone receptor (Homo sapiens) (UniProt P06401). Description: qHTS assay to identify small molecule agonists of the progesterone receptor (PR) signaling pathway (AID 1346784; calls by dose curve; also: nearly all actives have a fitted effect of over 30% in size). A digest of the protocol: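 Fluorescence from LiveBLAzer B/G FRET substrate cleavage (2 hr, RT) reported PR activation in PR-UAS-bla HEK 293T cells treated 16 hr at 37C/5% CO2 with compounds; medium contained 2% charcoal-stripped FBS.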

The target is the same in experiment [15]. Description: qHTS assay to identify small molecule antagonists of the progesterone receptor (PR) signaling pathway (AID 1346795; active = well fitted inhibition curve with a large enough effect in the signal ratio in the repeat runs, not every such curve was filed as active; the % refers to the signal ratio). Summed up:
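Fluorescence intensity measured 2 hr after adding beta-lactamase FRET substrate to PR-UAS-bla HEK293T cells that had been co-treated 16 hr with compound and 1 nM R5020 (final concentration) in 2% charcoal-stripped FBS.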

Experiment [16] in a line: qHTS assay to identify small molecule antagonists of the progesterone receptor (PR) signaling pathway - cell viability counter screen (AID 1346798). Also: series mostly up to about 92 µM; nearly all actives have a fitted effect of over 50% in size. Summed up: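 CellTiter-Glo luminescence; PR-UAS-bla HEK293T, 3,000 cells/well; compound + R5020, 16 hr, 37C/5% CO2; 30 min RT before read.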
Experiment [17] concerns the target Estrogen receptor beta (Homo sapiens) (UniProt Q92731). Description: qHTS assay to identify small molecule agonists of the estrogen receptor beta (ER-beta) signaling pathway (AID 1259377; active = well fitted activation curve with a large enough effect in the signal ratio in the repeat runs, not every such curve was filed as active; the % refers to the signal ratio). A digest of the protocol: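 qHTS in ER-beta-UAS-bla HEK293T cells: 6 hr settling, then 16 hr compound at 37C, then LiveBLAzer substrate 2 h at RT before fluorescence reading.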

Experiment [18] shares this target. Description: qHTS assay to identify small molecule antagonists of the estrogen receptor beta (ER-beta) signaling pathway (AID 1259378; active = well fitted inhibition curve with a large enough effect in the signal ratio in the repeat runs, not every such curve was filed as active; the % refers to the signal ratio). A digest of the protocol:
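ER-beta-UAS-bla HEK293T (GripTite) cells in 2% charcoal-stripped FBS medium were preincubated 6 hr at 37C, dosed with compound, then stimulated with 1 nM E2 (final) for 16 hr; beta-lactamase reporter read by B/G FRET fluorescence after 2 hr substrate loading.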

In experiment [19] the target is Androgen receptor (Homo sapiens) (UniProt P10275). Put plainly: qHTS assay to identify small molecule agonists of the androgen receptor (AR) signaling pathway in the presence of an antagonist (AID 1259381; calls by dose curve; also: nearly all actives have a fitted effect of over 15% in size). A digest of the protocol: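 Plated MDA-kb2 cells (3,000/well) were pre-incubated 5hr, given nilutamide (3.0uM final) or buffer, then dosed with compounds in DMSO at 15 concentrations. Luciferase activity was quantified by luminescence after 16hr at 37C.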
Androgen receptor (Homo sapiens), sequence (P10275 whole entry, looked up): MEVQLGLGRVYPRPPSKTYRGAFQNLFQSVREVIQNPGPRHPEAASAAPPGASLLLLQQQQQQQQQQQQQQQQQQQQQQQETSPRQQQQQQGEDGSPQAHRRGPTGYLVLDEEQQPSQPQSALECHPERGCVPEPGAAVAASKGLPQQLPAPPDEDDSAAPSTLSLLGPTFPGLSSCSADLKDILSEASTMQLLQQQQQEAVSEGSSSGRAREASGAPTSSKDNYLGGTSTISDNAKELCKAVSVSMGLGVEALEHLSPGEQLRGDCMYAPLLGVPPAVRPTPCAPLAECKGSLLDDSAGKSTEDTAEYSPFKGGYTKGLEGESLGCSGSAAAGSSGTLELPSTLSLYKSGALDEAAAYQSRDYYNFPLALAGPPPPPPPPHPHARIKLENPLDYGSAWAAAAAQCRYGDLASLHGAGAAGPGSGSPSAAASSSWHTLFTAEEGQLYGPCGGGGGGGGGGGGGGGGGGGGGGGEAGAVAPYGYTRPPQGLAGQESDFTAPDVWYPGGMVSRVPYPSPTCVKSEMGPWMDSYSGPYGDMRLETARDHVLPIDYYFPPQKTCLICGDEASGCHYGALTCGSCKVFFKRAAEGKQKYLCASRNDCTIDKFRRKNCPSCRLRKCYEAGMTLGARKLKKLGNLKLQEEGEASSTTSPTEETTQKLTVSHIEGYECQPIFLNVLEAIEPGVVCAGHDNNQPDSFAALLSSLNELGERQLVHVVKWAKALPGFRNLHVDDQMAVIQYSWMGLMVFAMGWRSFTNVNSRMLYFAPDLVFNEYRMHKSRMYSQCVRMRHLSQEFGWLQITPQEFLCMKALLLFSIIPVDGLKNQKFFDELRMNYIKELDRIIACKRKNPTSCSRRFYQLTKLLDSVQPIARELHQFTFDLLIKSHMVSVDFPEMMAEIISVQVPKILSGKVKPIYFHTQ

Estrogen receptor beta (Homo sapiens), sequence (Q92731 whole entry, looked up): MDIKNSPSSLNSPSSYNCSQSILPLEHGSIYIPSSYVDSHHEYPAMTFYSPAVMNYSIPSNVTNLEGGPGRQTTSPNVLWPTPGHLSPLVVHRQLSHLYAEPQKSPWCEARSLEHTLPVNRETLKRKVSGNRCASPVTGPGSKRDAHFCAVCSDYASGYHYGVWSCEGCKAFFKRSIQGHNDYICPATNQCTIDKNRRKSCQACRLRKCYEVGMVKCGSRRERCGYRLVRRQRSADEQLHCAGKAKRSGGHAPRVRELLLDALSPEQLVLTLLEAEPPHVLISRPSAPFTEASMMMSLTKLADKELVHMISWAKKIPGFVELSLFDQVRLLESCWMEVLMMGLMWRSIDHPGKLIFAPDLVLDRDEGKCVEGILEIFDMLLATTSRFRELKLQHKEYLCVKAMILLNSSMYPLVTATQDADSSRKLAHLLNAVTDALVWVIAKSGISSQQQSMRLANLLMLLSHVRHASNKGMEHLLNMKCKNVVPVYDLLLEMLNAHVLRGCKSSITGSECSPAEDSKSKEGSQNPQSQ
Estrogen receptor (Homo sapiens), sequence (P03372 whole entry, looked up): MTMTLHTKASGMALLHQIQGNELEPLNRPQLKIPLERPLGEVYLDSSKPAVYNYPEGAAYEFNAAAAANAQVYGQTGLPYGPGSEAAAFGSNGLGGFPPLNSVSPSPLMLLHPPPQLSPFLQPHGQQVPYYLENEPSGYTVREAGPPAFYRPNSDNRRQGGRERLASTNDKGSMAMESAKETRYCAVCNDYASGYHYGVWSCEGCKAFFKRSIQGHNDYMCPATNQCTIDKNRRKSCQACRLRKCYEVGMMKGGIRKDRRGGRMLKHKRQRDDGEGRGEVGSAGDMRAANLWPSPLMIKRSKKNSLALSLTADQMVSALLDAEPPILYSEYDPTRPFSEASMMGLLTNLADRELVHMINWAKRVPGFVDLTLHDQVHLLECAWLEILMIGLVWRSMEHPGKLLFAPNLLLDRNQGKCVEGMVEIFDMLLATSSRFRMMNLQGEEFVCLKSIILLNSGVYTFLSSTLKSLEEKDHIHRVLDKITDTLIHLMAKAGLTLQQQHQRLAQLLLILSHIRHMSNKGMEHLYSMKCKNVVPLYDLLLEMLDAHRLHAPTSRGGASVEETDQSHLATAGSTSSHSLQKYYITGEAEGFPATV
Progesterone receptor (Homo sapiens), sequence (P06401 whole entry, looked up): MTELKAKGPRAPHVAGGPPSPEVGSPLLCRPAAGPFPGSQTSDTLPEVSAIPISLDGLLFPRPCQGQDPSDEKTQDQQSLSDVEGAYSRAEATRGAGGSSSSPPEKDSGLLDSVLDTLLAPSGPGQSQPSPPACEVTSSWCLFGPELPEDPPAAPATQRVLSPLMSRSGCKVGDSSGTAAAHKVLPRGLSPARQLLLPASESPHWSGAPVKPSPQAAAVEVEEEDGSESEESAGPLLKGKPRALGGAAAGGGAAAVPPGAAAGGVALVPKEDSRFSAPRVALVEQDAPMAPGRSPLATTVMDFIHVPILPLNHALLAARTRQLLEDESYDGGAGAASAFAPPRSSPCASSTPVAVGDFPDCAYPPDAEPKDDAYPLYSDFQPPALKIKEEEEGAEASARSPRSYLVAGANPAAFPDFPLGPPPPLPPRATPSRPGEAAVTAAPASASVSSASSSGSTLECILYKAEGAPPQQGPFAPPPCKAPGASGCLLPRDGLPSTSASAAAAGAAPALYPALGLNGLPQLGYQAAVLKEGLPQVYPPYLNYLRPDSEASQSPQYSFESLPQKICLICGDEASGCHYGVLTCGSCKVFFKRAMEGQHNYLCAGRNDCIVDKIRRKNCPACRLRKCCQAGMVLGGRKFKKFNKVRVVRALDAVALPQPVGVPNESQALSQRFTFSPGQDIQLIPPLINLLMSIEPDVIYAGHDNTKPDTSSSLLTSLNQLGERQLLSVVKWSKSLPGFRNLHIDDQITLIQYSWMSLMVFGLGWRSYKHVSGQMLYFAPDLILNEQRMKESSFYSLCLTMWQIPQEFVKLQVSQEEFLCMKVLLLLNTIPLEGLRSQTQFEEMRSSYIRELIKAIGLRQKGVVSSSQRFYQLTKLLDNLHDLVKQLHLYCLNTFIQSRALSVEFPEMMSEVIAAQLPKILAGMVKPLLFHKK
Thyrotropin receptor (Homo sapiens), sequence (P16473 whole entry, looked up): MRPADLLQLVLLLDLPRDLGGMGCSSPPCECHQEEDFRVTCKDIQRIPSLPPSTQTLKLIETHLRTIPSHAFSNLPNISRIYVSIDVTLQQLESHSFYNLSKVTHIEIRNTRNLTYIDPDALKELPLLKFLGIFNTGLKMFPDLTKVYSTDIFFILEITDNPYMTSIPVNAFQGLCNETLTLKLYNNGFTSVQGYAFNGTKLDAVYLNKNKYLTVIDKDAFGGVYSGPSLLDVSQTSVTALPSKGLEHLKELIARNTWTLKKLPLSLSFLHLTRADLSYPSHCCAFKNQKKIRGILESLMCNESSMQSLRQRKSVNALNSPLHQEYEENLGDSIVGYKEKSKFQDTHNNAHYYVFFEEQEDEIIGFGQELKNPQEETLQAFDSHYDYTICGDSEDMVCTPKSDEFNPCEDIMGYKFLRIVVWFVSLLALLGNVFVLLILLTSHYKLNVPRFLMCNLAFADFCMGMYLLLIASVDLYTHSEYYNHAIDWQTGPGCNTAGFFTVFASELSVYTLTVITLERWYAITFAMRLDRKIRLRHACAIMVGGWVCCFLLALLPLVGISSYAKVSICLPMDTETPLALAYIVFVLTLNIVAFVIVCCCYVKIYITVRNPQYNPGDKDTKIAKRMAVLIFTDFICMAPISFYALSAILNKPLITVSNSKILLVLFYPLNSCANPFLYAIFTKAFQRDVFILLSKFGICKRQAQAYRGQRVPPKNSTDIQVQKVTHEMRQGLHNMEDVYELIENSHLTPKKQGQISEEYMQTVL

For `O=C(O)CC(C(=O)O)C(CC(=O)O)C(=O)O` (configuration not stated), the Potency result in [1], in [3], in [4], in [6], in experiment [7] and in [8] was “inactive” each time. Besides, the Potency result in experiment [9], in [10], in experiment [12], in experiment [13], in experiment [14] and in experiment [15] was “inactive” in each case. In addition, the Potency result in experiment [16] is “inactive”. The molecule was called inactive in [2], in experiment [5] and in [11].

Take `Cc1ccc(N(C)C)cc1`: the Potency entry in experiment [1], in experiment [3], in experiment [4], in experiment [17], in experiment [18] and in experiment [7] was “inactive” in each case. Besides, the Potency result in experiment [8], in [19], in [9], in experiment [12], in [13] and in experiment [14] was “inactive” in each case. Besides, the Potency result in [15] and in experiment [16] was “inactive” in each case. Also, the molecule was classed as inactive in experiment [2] and in experiment [5].

In the case of `COc1ccc(Nc2ccccc2)c(C)c1`, the Potency result in experiment [1], in experiment [3], in experiment [4], in [6], in experiment [7] and in experiment [8] was “inactive” in each case. The Potency result in experiment [9], in experiment [10], in experiment [12], in [13], in experiment [14] and in [15] was “inactive” throughout. In addition, in experiment [16], the Potency result was “inactive”. Moreover, the result in experiment [2] and in experiment [5] was inactive.

As for `CC(C)c1ccc(S(=O)(=O)O)cc1`, the Potency entry in experiment [1], in experiment [3], in experiment [4], in [6], in experiment [17] and in experiment [18] was “inactive” in each case. For the same molecule, the Potency entry in experiment [7], in experiment [8], in [9], in [12], in [13] and in experiment [14] was “inactive” throughout. Besides, the Potency entry in experiment [15] and in experiment [16] was “inactive” in each case. Besides, the outcome in [2], in experiment [5] and in experiment [11] was inactive.

`COc1ccc(NC(C)=O)cc1N`: the Potency entry in [1], in experiment [3], in experiment [4], in experiment [6], in experiment [17] and in experiment [18] was “inactive” in each case. Moreover, the Potency result in experiment [7], in experiment [8], in experiment [9], in experiment [12], in experiment [13] and in experiment [14] was “inactive” each time. The Potency entry in experiment [15] and in experiment [16] was “inactive” throughout. Further, the result in experiment [2] and in experiment [5] was inactive.

On to `CCCCN(CCCC)CCCC`, for which the Potency entry in experiment [1], in experiment [3], in experiment [4], in experiment [17], in experiment [18] and in experiment [7] was “inactive” each time. The Potency result in experiment [8], in experiment [9], in experiment [10], in [12], in [13] and in experiment [14] was “inactive” throughout. Also, the Potency entry in experiment [15] and in experiment [16] was “inactive” throughout. Besides, the outcome in experiment [2], in [5] and in [11] was inactive.

Take `CCCCCCCCCCCCCCCO`: the Potency result in experiment [1], in [4], in experiment [17], in experiment [7], in experiment [8] and in [9] was “inactive” throughout. Besides, the Potency entry in [12], in [13], in experiment [14], in experiment [15] and in experiment [16] was “inactive” in each case. Moreover, the call in [2], in experiment [5] and in experiment [11] was inactive. In addition, the Potency in experiment [3] is 30.9 µM (active) and inactive; in experiment [6] it was 27.5 µM (active) and inactive.

Consider `CC(O)COCC(C)O` (configuration not stated), for which the Potency entry in [1], in experiment [3], in experiment [4], in experiment [6], in [7] and in [8] was “inactive” in each case. Also, the Potency entry in experiment [9], in experiment [12], in [13], in experiment [14], in [15] and in [16] was “inactive” in each case. The molecule was classed as inactive in experiment [2] and in [5].
